Compound activity as filed in PubChem BioAssay.
Rows were chosen to be rich in hits. Some 0.93% of all compounds tested hit in one or more screens of this group.
CDC25B CDK2 inh = primary biochemical HTRF screen for blockers of M-phase inducer phosphatase 2 binding to CDK2/cyclin A | AID 1259370, 2018 | 94,000 tested, 0.72% active | HTRF CDC25B-CDK2/CyclinA binding, anti-His/anti-Flag; active compounds read high | z-score (no concentration beside the values) | P30305+P24941; in the data active means z-score above about 3.2
TAR Tat displ = TAR RNA-Tat peptide displacers, HIV-1, primary screen, biochemical, FRET, FAM/TAMRA-labeled Tat; HIV-1 TAR RNA, Tat peptide displacement FRET; active compounds read high; z-score (test concentration not listed); 100,000 tested, 0.6% active; active means z-score of 3 or more in at least 2 runs
A number is an active result; – = inactive; · = no result shown.

SMILES	CDC25B CDK2 inh	TAR Tat displ
C(=C\c1nn2c(-c3ccncc3)nnc2s1)/c1ccco1	–	25.6
CCc1ccccc1Nc1nc(-c2sc(N)nc2C)cs1	–	–
CC1CC(C)CN(C(=O)NCc2noc3ccccc23)C1 (stereo unspecified)	·	–
NC(CO)C(=O)NNCc1ccc(O)c(O)c1O (stereo unspecified)	–	13
O=C(Nc1cc(C(F)(F)F)cc(C(F)(F)F)c1)c1ccc(Br)o1	–	·
COc1ccc(N2CSC3=C(C#N)C(c4ccc(O)c(OC)c4)CC(=O)N3C2)c(OC)c1 (stereo unspecified)	3.5	–
CN(C)c1ccc(C(=O)NCCCCCC(=O)NO)cc1	·	10.2
COc1cc(/C=C/C(=O)O)ccc1O	·	–
O=c1[nH]c(=S)[nH]c2sc3c(c12)CCCC3	–	·
O=C(NC1CCCC1)C1CCCN(c2nnc(N3CCCC3=O)s2)C1 (stereo unspecified)	–	–
CC(C)Nc1cc(N2CCN(C(=O)c3ccco3)CC2)c2noc3c2c1C(=O)c1ccccc1-3	–	5.57
Cc1ccc(C)c(N2CCN(c3c(-c4ccc(C)c(C)c4)c(=O)c3=O)CC2)c1	·	12.9
C[C@@H]1C[C@H]2O[C@@H]2/C=C\C=C\C(=O)Cc2c(Cl)c(O)cc(O)c2C(=O)O1	·	4.98
O=C1CC(=O)Nc2cc(S(=O)(=O)Nc3ccc4c(c3)OCO4)ccc2N1	·	18
COc1ccc2c(c1)C=C(C(=O)NCCO)C=CO2	–	–
CCN(CC)c1ccc(Nc2nc(-c3sc(N)nc3C)cs2)cc1	–	5.7
COCCNC(=O)Nc1ccc2snnc2c1	7.78	–
CCCc1cc(C(=S)NC2c3ccccc3Oc3ccccc32)ccn1	–	·
CCc1ccc(C2Nc3cccc4cccc(c34)N2)cc1	–	35
c1ccc2c(C3Nc4cccc5cccc(c45)N3)cccc2c1	–	8.2
CC(C)CNc1cc(N2CCN(C(=O)c3ccco3)CC2)c2noc3c2c1C(=O)c1ccccc1-3	–	–
CC1CN(C(=O)Cn2cc(SCC(=O)N3CCCc4ccccc43)c3ccccc32)CC(C)O1 (stereo unspecified)	·	–
O=S1(=O)N=C(Nc2cc(C(F)(F)F)ccc2Cl)c2ccccc21	–	·
CCn1cnc2cc(NCc3nc4ccccc4n3C)ccc21	–	–
COc1ccc2c(=O)c(-c3cc4c(cc3OC)OCO4)coc2c1	·	20
SMILES	CDC25B CDK2 inh	TAR Tat displ
O=C(Nc1ccc2snnc2c1)NC1CCCC1	–	–
CC1=C(c2ccccc2)S(=O)(=O)NC1=NCc1ccccc1	–	–
CCOC(=O)C1CN(Cc2ccco2)C(=O)C1=O (stereo unspecified)	–	–
Cc1noc(NC(=O)Nc2c(-c3ccccc3Cl)noc2C)c1C	–	·
CC1C2=C(CC(C)(C)CC2=O)OC2=C1C(=O)CC(C)(C)C2	–	·
O=C(/C=C/c1ccc(O)c(O)c1)O[C@H](Cc1ccc(O)c(O)c1)C(=O)O	·	17
O=C1c2ccccc2-c2onc3c(N4CCOCC4)cc(NC4CCCCC4)c1c23	–	–
Cc1cc2c3c([nH]c2cc1S(=O)(=O)Nc1ccc(S(N)(=O)=O)cc1)CCCC3=O	·	11
N#CC1=C2SCN(C3CCCCC3)CN2C(=O)CC1c1ccc(F)cc1 (stereo unspecified)	–	–
COc1ccc(C2CC(=O)N3CN(C4CCCCC4)CSC3=C2C#N)c(OC)c1 (stereo unspecified)	–	–
CN(C)c1ccc(NC(=O)CCCC(=O)O)cc1	–	–
O=C1O[C@H]([C@@H](O)CO)C(O)=C1O	·	–
O=C(COC(=O)c1ccc2nc3c4ccccc4c4ccccc4c3nc2c1)c1ccccc1	–	·
CC(C)CC(NC(=O)C1CCCCC1)C(=O)NC1CCC(C)CC1 (stereo unspecified)	–	–
CCOc1cc(C2CC(=O)N3CN(C4CCCCC4)CSC3=C2C#N)ccc1O (stereo unspecified)	3.38	–
COCCCNc1sc(S(C)(=O)=O)nc1S(=O)(=O)c1ccc(Cl)cc1	–	–
CC(C)Nc1cc(N2CCN(CCO)CC2)c2noc3c2c1C(=O)c1ccccc1-3	–	9.49
CCC(O)c1nc2ccccc2n1CCCOc1cccc(OC)c1 (stereo unspecified)	–	–
O=C(COC(=O)c1ccco1)c1ccc(Cl)cc1	–	·
O=C1c2cccnc2C(=O)N1Cc1ccc(S(=O)(=O)N2CC=C(c3ccccc3)CC2)s1	·	–
Cc1oc(-c2ccc(F)cc2)cc1-c1nn2c(-c3ccoc3C)nnc2s1	–	18
CCNc1cc(N2CCN(CCO)CC2)c2noc3c2c1C(=O)c1ccccc1-3	8.13	15.5
C=CCNC(=O)Nc1ccc2snnc2c1	10.3	–
CCN(CC)CCNc1cc(C)nc2cc(-c3ccc(OC)c(OC)c3)nn12	–	4
COc1ccc(C2CC(=O)C3=C(C2)Nc2nnnn2C3c2cccc(Cl)c2)cc1 (stereo unspecified)	·	–
SMILES	CDC25B CDK2 inh	TAR Tat displ
Cc1ccccc1-c1nc(SCC(=O)Nc2cc(F)ccc2F)n2[nH]c(=O)cc2n1	·	–
Cc1nn2c(=O)cc(CSCC(=O)Nc3ccc(F)cc3)nc2s1	·	–
N#CC1=C2SCN(c3cccc(Cl)c3)CN2C(=O)CC1c1ccc(F)cc1 (stereo unspecified)	7.4	–
Cc1cc2c3c([nH]c2cc1S(=O)(=O)Nc1ccccc1)CCCC3=O	·	–
Cc1cc(Nc2ccc(N(C)C)cc2)c2cccc(C)c2n1	–	22
COc1cccc(Cn2cc3c(-c4ccc(OC)c(OC)c4)nnc-3c3cc4c(cc32)OCCO4)c1	–	5.1
CCOC(=O)C(Nc1ccccc1)C(=O)OCC	–	·
CCC1Sc2ccccc2NC1=O (stereo unspecified)	·	–
COc1cccc(C2CC(=O)N3CN(c4ccccc4F)CSC3=C2C#N)c1OC (stereo unspecified)	4.2	–
CCOC(=O)c1[nH]c2sc3c(c2c1N)CCCC3	17	5.2
CCCC1N=C(c2ccc(OC)cc2)CC(c2ccccc2O)N1 (stereo unspecified)	·	–
CO[C@H]1C[C@@H]2CC[C@@H](C)[C@@](O)(O2)C(=O)C(=O)N2CCCC[C@H]2C(=O)OC([C@H](C)C[C@H]2CC[C@H](O)[C@@H](OC)C2)CC(=O)[C@H](C)/C=C(\C)[C@@H](O)[C@@H](OC)C(=O)[C@H](C)C[C@H](C)/C=C/C=C/C=C/1C (stereo partly specified)	·	–
C=CCOc1ccc(C2CC(=O)Nc3c2c(C)nn3-c2nncc(-c3ccc(C)cc3)n2)cc1 (stereo unspecified)	–	–
Brc1cccc(C2Nc3cccc4cccc(c34)N2)c1	–	–
CC1CC(C)CN(CCCn2cnc3c([nH]c4ccc(Cl)cc43)c2=O)C1 (stereo unspecified)	–	–
CC(C)[N+]1(Cc2ccccc2)C2=C(CN(C)CC2)c2ccccc21 (stereo unspecified)	–	·
CCOC(=O)c1cn[nH]c1S(=O)(=O)Nc1ccc(OC)c(Cl)c1	·	–
CCN(CC)c1ccc(Nc2nc(-c3sc(NC(C)=O)nc3C)cs2)cc1	–	–
Cn1c(=O)c2cc3cc(Cl)ccc3nc2c2c(=O)n(-c3ccccc3)c(=O)n(-c3ccccc3)c21	–	·
CCOC(=O)c1[nH]c2sc(C)c(C)c2c1N	–	–
Cc1oc(-c2ccc(Cl)cc2)cc1-c1nn2c(-c3ccco3)nnc2s1	–	–
